# In PubChem BioAssay AID652094 (National Center for Advancing Translational Sciences (NCATS), 2013):
# Calls of active or inactive are those of the source.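 Rule for the calls: active = lower glucosylceramide lipid buildup in Gaucher patient macrophages after compound treatment; inactive = the rest.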
# Assay: Extended Characterization of Activators of N370S glucocerebrosidase as a Potential Chaperone Treatment of Gaucher Disease: Quantification of GlcCer accumulation in Gaucher macrophages
# Settings: Gaucher patient macrophages, GlcCer-BODIPY accumulation fluorescence
# Excerpt: Glucocerebrosidase (GCase) catalyzes the hydrolysis of beta-glucocerebroside (GC) to glucose and ceramide in lysosomes. Mutations in the glucocerebrosidase gene result in Gaucher disease, an autosomal recessive lysosomal storage disorder. Many of the mutations encountered in patients with Gaucher disease are missense alterations that may cause misfolding, decreased stability and/or mistrafficking of this lysosomal protein. […] These inhibitors include iminosugar analogs and other inhibitors that were discovered as part of previous work. However, the enhancement of enzyme activity by the chaperone action of an enzyme inhibitor must be balanced against the direct inhibition of the enzyme. […] In this extended characterization of our probe, we have further characterized the activity of probes in relevant models of Gaucher disease. This assay attempts to quantitate GC concentration in patient-derived macrophages following compound incubation. NIH Chemical Genomics Center [NCGC] NIH Molecular Libraries Probe Production Centers Network [MLPCN] […]
# In order to quantify macrophage GlcCer accumulation, erythrocyte ghosts were labeled with N-[11- (dipyrrometheneboron difluoride) undecanoyl]-D-Glucosyl-beta1-1'-D-erythro-sphingosine (C11 TopFluor Glucosyl Ceramide) (Avanti Polar Lipid) for 30 min at 37 degrees C and fluorescence measured at 495/503 nm on a Victor 1420 multi-label counter (PerkinElmer).
row,SMILES,outcome
1,C#Cc1ccc(NC(=O)c2cnn3c(C)cc(C)nc23)cc1,active; decreased
